# Test results: PubChem BioAssay (NCI)
# Compounds without any hit were thinned out: in the full panel of roughly 83,000, 20% have a hit.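 Note: values are percent growth. 100 is the growth of untreated cells, values between 100 and 0 indicate rising inhibition; between -100 and 0 indicates cell death.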 The source made the active and inactive calls. Rule for the calls: active = growth percent below 10; inactive = the rest.
# System: CCRF-CEM leukemia
# Assay: NCI-60 one-dose screen, 48 h (100 = growth as untreated, 0 = no growth, -100 = all killed)
# Settings: 10 µM unless noted
row,SMILES,growth
1,O=C(CNC(=O)c1cccc2ccccc12)Nc1ccccc1Oc1ccccc1,18.3% (inactive)
2,CN(C)C/C=C/C(=O)Nc1cc2c(Nc3ccc(F)c(Cl)c3F)ncnc2cc1OCCOC(F)F,26.3% (inactive)
3,CC(C)C(C(=O)CCN(C)C)c1ccc(Cl)cc1 (centres undefined),90.6% (inactive)
4,ClC1=C(Cl)C(Cl)=C(Cl)C1=Cc1ccc(Cl)cc1Cl,3.34% (active)
5,CC(C)CCC[C@@H](C)[C@H]1CC[C@H]2[C@@H]3CC[C@H]4C/C(=N/O)CC[C@]4(C)[C@H]3CC[C@]12C,100% (inactive)
6,CN(C)c1nc(N)c(N=O)c(N)n1,112% (inactive)
7,C/C(=N\NC(=O)CC#N)c1cc2cc(Cl)ccc2o1,70.2% (inactive)
8,COc1cc(C2CC(c3c(C)[n+]([O-])c4ccccc4[n+]3[O-])=NN2)cc(OC)c1OC (centres undefined),87.5% (inactive)
9,COc1cc(/C=C/C(=O)c2ccccc2O)ccc1OCCCOc1cc2c(cc1OC)C(=O)N1CCC[C@H]1C=N2,5.24% (active)
10,O=C1CCC/C=C\C[C@H]2C=CC(=O)/C2=C/C[C@H](C/C=C\CC(F)(F)F)O1,-5.64% (active)
11,CC(C)(C)c1cc(-c2nc3ccc(N4CCN(CCO)CC4)cc3[nH]2)cc(C(C)(C)C)c1O,29.5% (inactive)
12,C=C1C(=O)O[C@H]2[C@H]1CC/C(Cn1cc(-c3ccsc3)nn1)=C\CC[C@@]1(C)O[C@@H]21,-24.7% (active)
13,Cc1ccc(S(=O)(=O)OCC(=O)Nc2ccc(C(=O)O)c(O)c2)cc1,83.5% (inactive)
14,COc1cc(C(=O)N2CCN(C(=O)c3ccco3)CC2)c(N)cc1OCc1ccccc1,86.4% (inactive)
15,O=c1[nH]c(CN2CCN(c3ccccc3F)CC2)nc2sc3c(c12)CCC3,100% (inactive)
16,O=C(CSc1nc(-c2ccc(Cl)cc2)cn1-c1ccc(Cl)cc1)c1ccc(Br)cc1,92.8% (inactive)
17,CCCCNc1nnc(-c2cc(-c3cc4ccccc4o3)nn2-c2ccccc2)o1,80% (inactive)
18,NC(N)=NC(N)=Nc1ccccc1-c1ccccc1,113% (inactive)
19,C=CC(=O)N[C@H](/C=C/C(=O)OCC)Cc1ccc(-c2cc(Cl)cc(Cl)c2)cc1,79.3% (inactive)
20,C/C1=C\CCC2(C)OC2CC2CCC(C)(O)C(CC1)C2(C)C (centres undefined),84.1% (inactive)

# System: MOLT-4 leukemia
# Assay: as above
# Settings: 10 µM unless noted
row,SMILES,growth
1,CCCCCCCC/C=C\CCCCCCCCOc1ccccc1CCOP(=O)(O)OCC[N+](C)(C)C,11.5% (inactive)
2,CCN1C(=S)N(CC)C2Nn3c(s/c(=C4\C(=O)N(C)c5ccccc54)c3=O)=NC21 (centres undefined),61.8% (inactive)
3,O=C(CNC(=O)c1cccc2ccccc12)Nc1ccccc1Oc1ccccc1,24.2% (inactive)
4,CN(C)C/C=C/C(=O)Nc1cc2c(Nc3ccc(F)c(Cl)c3F)ncnc2cc1OCCOC(F)F,4.26% (active)
5,CC(C)C(C(=O)CCN(C)C)c1ccc(Cl)cc1 (centres undefined),76.5% (inactive)
6,CCN1C(=O)/C(=c2\sc3n(c2=O)C2C(NN=3)N(CC)C(=S)N2CC)c2ccccc21 (centres undefined),103% (inactive)
7,ClC1=C(Cl)C(Cl)=C(Cl)C1=Cc1ccc(Cl)cc1Cl,4.59% (active)
8,CC(C)CCC[C@@H](C)[C@H]1CC[C@H]2[C@@H]3CC[C@H]4C/C(=N/O)CC[C@]4(C)[C@H]3CC[C@]12C,95.9% (inactive)
9,COc1ccc(/C=c2\sc3n(c2=O)C2C(NN=3)N(C)C(=O)N2C)cc1 (centres undefined),26.5% (inactive)
10,COc1ccc(OC)c(/C=C2\Oc3cc(OCCN4CCCC4)ccc3C2=O)c1,87.5% (inactive)
11,CCCCCC/C=C\CCCCCCCCOc1ccc(CCOP(=O)(O)OCC[N+](C)(C)C)cc1,54.1% (inactive)
12,CCN1C(=O)N(CC)C2C1NN=c1s/c(=C3\C(=O)N(C4CCCC4)c4ccccc43)c(=O)n12 (centres undefined),7.37% (active)
13,CN(C)c1nc(N)c(N=O)c(N)n1,105% (inactive)
14,C/C(=N\NC(=O)CC#N)c1cc2cc(Cl)ccc2o1,87.4% (inactive)
15,COc1cc(C2CC(c3c(C)[n+]([O-])c4ccccc4[n+]3[O-])=NN2)cc(OC)c1OC (centres undefined),94.4% (inactive)
16,COc1ccc(NC(=S)/N=c2\oc3c(OC)cccc3cc2-c2cc3ccccc3[nH]2)cc1,99.1% (inactive)
17,COc1cc(/C=C/C(=O)c2ccccc2O)ccc1OCCCOc1cc2c(cc1OC)C(=O)N1CCC[C@H]1C=N2,-11.2% (active)
18,O=C1CCC/C=C\C[C@H]2C=CC(=O)/C2=C/C[C@H](C/C=C\CC(F)(F)F)O1,-0.696% (active)
19,CC(C)(C)c1cc(-c2nc3ccc(N4CCN(CCO)CC4)cc3[nH]2)cc(C(C)(C)C)c1O,32.9% (inactive)
20,C=C1C(=O)O[C@H]2[C@H]1CC/C(Cn1cc(-c3ccsc3)nn1)=C\CC[C@@]1(C)O[C@@H]21,-13.3% (active)

row,SMILES,growth
1,C#CCN1C(=O)/C(=c2\sc3n(c2=O)C2C(NN=3)N(CC)C(=O)N2CC)c2ccccc21 (centres undefined),20.9% (inactive)
2,COc1cccc2cc(-c3cc4ccccc4[nH]3)/c(=N/C(=S)Nc3ccccc3)oc12,105% (inactive)
3,Cc1ccc(S(=O)(=O)OCC(=O)Nc2ccc(C(=O)O)c(O)c2)cc1,57.1% (inactive)
4,CCCCCCCCCN1C(=O)/C(=c2\sc3n(c2=O)C2C(NN=3)N(CC)C(=O)N2CC)c2ccccc21 (centres undefined),99.7% (inactive)
5,Cc1oc2nc[nH]c(=O)c2c1C(=O)/C=C/c1ccc(Cl)cc1Cl,86.8% (inactive)
6,C#CCN1C(=O)/C(=c2\sc3n(c2=O)NC2C(N=3)N(CC)C(=O)N2CC)c2ccccc21 (centres undefined),68.5% (inactive)
7,CCN(Cc1ccc(CN(CC)C(=O)C(Cl)(Cl)Cl)cc1)C(=O)C(Cl)(Cl)Cl,29.9% (inactive)
8,COc1cc(C(=O)N2CCN(C(=O)c3ccco3)CC2)c(N)cc1OCc1ccccc1,95.4% (inactive)
9,CCN1C(=O)N(CC)C2Nn3c(s/c(=C\c4cccc(F)c4)c3=O)=NC21 (centres undefined),94.9% (inactive)
10,COc1ccc(NC(=O)/N=c2\oc3c(OC)cccc3cc2-c2cc3ccccc3[nH]2)cc1,112% (inactive)
11,O=c1[nH]c(CN2CCN(c3ccccc3F)CC2)nc2sc3c(c12)CCC3,99.8% (inactive)
12,O=C(CSc1nc(-c2ccc(Cl)cc2)cn1-c1ccc(Cl)cc1)c1ccc(Br)cc1,90.7% (inactive)
13,CCCCNc1nnc(-c2cc(-c3cc4ccccc4o3)nn2-c2ccccc2)o1,68.8% (inactive)
14,COc1cc2oc(-c3cccc(NC(=O)Nc4ccc5c(c4)OCO5)c3)cc(=O)c2c(OC)c1OC,54.8% (inactive)
15,CCN1C(=O)N(CC)C2Nn3c(s/c(=C4\C(=O)N(C5CCCC5)c5ccccc54)c3=O)=NC21 (centres undefined),84.4% (inactive)
16,NC(N)=NC(N)=Nc1ccccc1-c1ccccc1,98.6% (inactive)
17,C=CC(=O)N[C@H](/C=C/C(=O)OCC)Cc1ccc(-c2cc(Cl)cc(Cl)c2)cc1,74.3% (inactive)
18,CCN1C(=O)N(CC)C2C1NN=c1s/c(=C\c3ccccn3)c(=O)n12 (centres undefined),42.5% (inactive)
19,C/C1=C\CCC2(C)OC2CC2CCC(C)(O)C(CC1)C2(C)C (centres undefined),97.9% (inactive)
